Bioassay records as filed in PubChem.
D3 antag = D3 dopamine receptor (human) antagonism; P35462; D3R cells, DiscoveRx beta-arrestin luminescence, antagonist mode; hits give low values; max response, negative = inhibition, %; 2.5% of 360,000 active; AID 652054; in the data active = max response below about -50%; inconclusive = no clear call, values can overlap the other calls; note: % is set by controls: 0 for no effect and ±100 for the full control effect
Target sequence (P35462 whole entry, looked up): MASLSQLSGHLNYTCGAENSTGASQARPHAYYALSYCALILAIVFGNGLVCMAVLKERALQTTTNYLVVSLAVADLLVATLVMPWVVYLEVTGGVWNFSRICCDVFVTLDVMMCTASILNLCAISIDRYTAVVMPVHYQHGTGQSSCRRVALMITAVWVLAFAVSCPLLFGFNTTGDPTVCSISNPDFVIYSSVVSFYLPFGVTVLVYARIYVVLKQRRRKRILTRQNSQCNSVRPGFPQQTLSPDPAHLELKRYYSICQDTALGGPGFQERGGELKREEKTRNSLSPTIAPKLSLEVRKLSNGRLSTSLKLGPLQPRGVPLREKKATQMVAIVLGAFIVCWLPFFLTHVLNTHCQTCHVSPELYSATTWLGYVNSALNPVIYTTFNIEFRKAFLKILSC
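Cells expressing the human receptor were seeded at 1500 cells/well, incubated overnight at 37 degrees C in 5% CO2, then exposed to library compounds with dopamine controls for 90 minutes at 37 degrees C before luminescent detection.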
DRD3 agonist = agonists of human D3 dopamine receptor; P35462; D3R DiscoveRx beta-arrestin cells, luminescence, 90 min; max activation, %; 0.58% of 410,000 active; AID 652048; in the data active = max activation above about 30%; note: 0% is about no effect
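Agonist-mode cell screen: cells plated at 1500/well and incubated overnight at 37 °C, then exposed to library compounds for 90 min at 37 °C. Detection reagent was added for 30–60 min at room temperature, and luminescence was read.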
D1 antag = blocks dopamine activation of the human D1 receptor; P21728; HEK293 TREx D1 cells, calcium flux, dopamine EC80; hits give low values; activity change, negative = inhibition, % at 10 µM; 3.2% of 360,000 active; in the data active = activity change below about -30%; note: % is set by controls: 0 for no effect and ±100 for the full control effect
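Calcium flux readout: force-coupled, inducible Hek293 Trex D1 line, cells induced overnight at 30 C with tetracycline, dye-loaded 30–90 min at RT. Antagonism scored against EC80 dopamine challenge given 180 s after compound.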
D1 agonist = agonists of human D1 dopamine receptor. P21728. HEK293 T-REx D1 cells, calcium flux, agonist mode. activation, % at 2 µM. 1% of 360,000 active. AID 504660; in the data active = activation above about 30%; note: 0% is about no effect
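Agonism was scored from calcium flux recorded over 180 s (1 read/s) after pintool compound addition, following a 10-cycle baseline. Cells were inducible force-coupled HEK293 TREx D1, plated overnight at 30 C and loaded with no-wash calcium dye.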
D1 potentiator = human D1 dopamine receptor positive modulation; AID 504651; 0.036% of 360,000 active; potentiation, % at 10 µM; P21728; HEK293 TREx D1 cells, calcium flux, dopamine EC20 potentiation; in the data active = potentiation above about 30%; note: 0% is about no effect
* marks the source's active call; other numbers are inactive results; u = inconclusive; x = no result shown. An excerpt weighted towards active compounds, which were near 6% of everything screened.

SMILES	D3 antag	DRD3 agonist	D1 antag	D1 agonist	D1 potentiator
COc1cccc(N2CCN(c3ncc4c(n3)CCN(Cc3ccc(Br)cc3)C4)CC2)c1	x	-5	5	0	-1
CCCN(CCC)C(=O)Cn1c(=O)n(-c2ccc(CC)cc2)c(=O)c2ccc(C(=O)NCCc3ccccc3)cc21	x	2	8	5	1
COc1cccc(NC(=O)CCc2ccccc2)c1	-9	1	-44*	-2	1
CCOC(=O)C1(CCOc2ccccc2)CCN(Cc2cccc3nonc23)CC1	-89*	-4	-5	9	5
COc1cccc(C2=NS(=O)(=O)N(C)C(C(=O)Nc3cccc(O)c3)=C2)c1	x	-3	-4	4	-4
CCC(=O)N1CCc2cc(Br)cc(S(=O)(=O)N3CCCC(C(=O)NCc4ccccc4)C3)c21 (stereo not drawn)	x	-8	7	1	-2
CC(=O)c1ccc(S(=O)(=O)Nc2cccc(-c3ccc4nncn4n3)c2)cc1	5	-4	-37*	0	-2
CC(=O)Nc1ccccc1OCCCN1CCC(C(O)(c2ccccc2)c2ccccc2)CC1	-70*	-14	x	x	x
COc1cc(C(=O)NCCCc2nc3ccccc3n2CC(C)C)cc(OC)c1OC	x	-3	3	3	2
CCNC(=S)Nc1ccc(Cl)cc1	1	8	10	5	-6
COc1ccc(OC)c(NC(=O)COCc2cc(-c3ccco3)on2)c1	x	-11	-5	0	-1
COC(=O)c1c(NC(=O)c2ccc(C(=O)c3ccccc3)cc2)sc2c1CC(C)(C)NC2(C)C	-11	1	x	x	x
CC(=O)Nc1ccc(NC(=O)/C=C/c2ccc3c(c2)OCO3)cc1	10	-1	4	1	-2
CC(=O)Nc1ccc(NC(=O)c2nc(S(=O)(=O)Cc3cccc(C)c3)ncc2Cl)cc1	-75*	-28	-26	1	-4
C(=C\c1nccc2c1[nH]c1ccccc12)/c1ccccc1	-5	0	-37*	0	7
CC(C)C(=O)N1CCN(c2ccc(NC(=O)c3ccc([N+](=O)[O-])o3)cc2Cl)CC1	u	-10	-41*	13	-4
OCC1(Cc2cccc(C(F)(F)F)c2)CCN(Cc2cc3ccccc3o2)CC1	-28	28	8	10	-1
Cc1ccc(C)c(CNC(=O)c2cnc3sc(N4CCCC4)nn3c2=O)c1	x	5	-29	-1	-1
O=C(NNS(=O)(=O)c1ccccc1)c1ccc(F)cc1	-10	3	2	2	-9
Cc1c(NC(=O)c2ccccc2F)cccc1-c1nc2cccnc2s1	x	-10	-80*	-1	-2
CCOC(=O)C1=C(COC(=O)c2ccc(OC)c(OC)c2OC)NC(=O)NC1C (stereo not drawn)	-2	0	-44*	11	-3
CCOc1ccccc1CNC(=O)c1ccc(N2Cc3ccccc3Oc3ncccc32)s1	x	-2	37	2	-5
CCOCCc1nn2c(=O)cc(COC(=O)C(CC)c3ccccc3)nc2s1 (stereo not drawn)	x	4	-11	9	-3
CCn1cc(C(=O)OCC(=O)Nc2cccc(Cl)c2C)c(=O)c2ccc(C)nc21	x	-6	8	-2	1
CC(=O)Nc1ccnc(-c2cccnc2)n1	8	1	-4	0	0
SMILES	D3 antag	DRD3 agonist	D1 antag	D1 agonist	D1 potentiator
CC(=O)NS(=O)(=O)c1ccc(N=NN2CCOCC2)cc1	10	5	-57*	0	-6
CCn1cc(CN2CCCC(C(=O)Nc3cccc(-n4cccn4)c3)C2)c(C)n1 (stereo not drawn)	-4	-21	-8	1	1
Cc1cc(NC(=O)N(C)CCc2c(C)nn(C)c2C)ccc1Br	x	5	-17	-2	-1
O=C(CN1C(=O)COc2ccc(S(=O)(=O)N3CCCCCC3)cc21)NCCc1ccccc1	x	-15	-2	2	20
CCC(C)NCCCCOc1cc(C)cc(C(C)C)c1 (stereo not drawn)	0	-12	15	18	3
COc1cc2ccccc2cc1C(=O)Nc1ccc2oc(-c3cccc(C)c3)nc2c1	x	0	9	3	1
Cc1cccc(N(C)C(=S)Oc2ccc3ccccc3c2)c1	-65*	-10	-34*	6	-4
Cc1ccc(NC(=O)COc2cccc(-n3cnnn3)c2)cc1[N+](=O)[O-]	-4	1	-45*	23	-4
COc1ccc(C2CC(O)(c3ccccc3)Oc3cc(OC)c(OC)c(OC)c32)cc1 (stereo not drawn)	9	6	-36*	3	-3
COC(=O)c1sccc1NC(=S)OC	5	9	-6	3	-4
CSc1ccccc1COC(=O)Nc1ccccc1C	-23	0	-2	2	-5
Cc1ccc(C)n1-c1nnc(N2CCCC(C(=O)Nc3ccccc3Br)C2)s1 (stereo not drawn)	x	2	2	0	-1
O=Cc1c(NCc2cccc(F)c2)c2ccccc2[nH]c1=O	0	2	-24	4	-1
CC1=C(C(=O)Nc2ccccc2)C(c2cccn2C)n2ncnc2N1 (stereo not drawn)	x	3	16	0	0
CN(C)S(=O)(=O)N1CCC(Oc2cccc(C(=O)NC3CCCCCC3)c2)CC1	1	1	-32*	14	-7
O=C(OCCN1CCCCC1)c1ccccc1Cl	-68*	1	6	3	-2
COc1ccccc1NC(=O)CSC1=Nc2ccccc2C2=NC(CCC(=O)NCc3cccs3)C(=O)N12 (stereo not drawn)	x	0	13	1	2
Cc1ccc(CCNC(=O)CCS(=O)(=O)c2ccc(Br)cc2)cc1	-7	0	21	0	-2
CCOC(=O)c1cccc(NC(=O)C(C)n2c(C)c3cnn(-c4ccccc4)c(=O)c3c2C)c1 (stereo not drawn)	x	-6	10	21	-1
COc1ccc(-c2c[n+](CC(=O)c3ccccc3)c3n2CCCCC3)cc1	-61*	-22	-3	1	-4
Oc1ccc(/C=N/NC(=S)Nc2cccnc2)c(O)c1O	1	37*	1	1	3
COCCCNC(=S)N/N=C/c1ccc(O)cc1O	-5	32*	-3	3	-6
Cc1nn(-c2ccc(Cl)cc2)c2nc(-c3cccnc3)cc(C(F)(F)F)c12	x	4	16	1	0
CCC(=O)N/C(=N/c1nc(C)cc(C)n1)Nc1ccc(C)cc1	2	1	-43*	0	-8
